According to PubChem BioAssay (Tox21):
Where “and” joins values, the source holds several entries; their conditions need not be identical. Equal entries are not always repeated. Records with an inconclusive call do not appear. A call without a number means that no potency is given here. The source holds several records for some structures; these can differ, active in one and inactive in another. Calls of active or inactive are those of the source. Unless noted, calls come from the whole dose curve; as a rule, active = well fitted curve in the direction sought with a large enough effect in the repeat runs; inconclusive = weak or mixed curves; inactive = no such curve, though single readings can be large; an effect the other way counts as inactive or inconclusive.

Key:
[1] = qHTS assay to identify small molecule agonists of the peroxisome proliferator-activated receptor delta (PPARd) signaling pathway - cell viability counter screen (AID 743211); note: nearly all actives have a fitted effect of over 55% in size; note: potency is the fitted concentration of half-maximal effect
Procedure, shortened: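 qHTS cell viability: PPARd-bla HEK293H; 17 h cpd, 37C; CellTiter-Glo, luminescence at 30 min RT.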

[2] = molecular target: Peroxisome proliferator-activated receptor delta (Homo sapiens) (UniProt Q03181); experiment: qHTS assay to identify small molecule agonists of the peroxisome proliferator-activated receptor delta (PPARd) signaling pathway (AID 743212; calls by dose curve)
Chain of Peroxisome proliferator-activated receptor delta (Homo sapiens) (Q03181 whole entry, looked up): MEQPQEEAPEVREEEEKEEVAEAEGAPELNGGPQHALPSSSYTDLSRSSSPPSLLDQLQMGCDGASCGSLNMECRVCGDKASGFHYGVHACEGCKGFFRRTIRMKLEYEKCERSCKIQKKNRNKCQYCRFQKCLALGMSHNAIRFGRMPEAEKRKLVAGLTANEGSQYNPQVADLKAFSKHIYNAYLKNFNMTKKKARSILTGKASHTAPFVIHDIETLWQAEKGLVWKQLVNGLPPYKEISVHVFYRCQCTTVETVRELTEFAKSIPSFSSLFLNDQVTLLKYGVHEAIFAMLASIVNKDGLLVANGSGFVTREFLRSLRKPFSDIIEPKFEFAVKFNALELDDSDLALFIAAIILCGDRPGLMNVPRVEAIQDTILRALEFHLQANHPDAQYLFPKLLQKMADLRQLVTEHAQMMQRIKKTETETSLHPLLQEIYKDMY
Procedure, shortened: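 Read-out: beta-lactamase FRET fluorescence after 2 h room-temperature incubation with LiveBLAzer B/G substrate. Cells were HEK293H carrying a UAS-bla reporter for PPARd, treated at 37 C with DMSO-dissolved compounds.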

[3] = qHTS assay to identify small molecule antagonists of the peroxisome proliferator-activated receptor delta (PPARd) signaling pathway - cell viability counter screen (AID 743213); note: nearly all actives have a fitted effect of over 50% in size; note: potency is the fitted concentration of half-maximal effect
Procedure, shortened: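 Agonist-stimulated (L165041, 300 nM final) HEK293H PPARd UAS-bla cells are exposed to compounds for 17 h at 37 C, and ATP-based luminescence (CellTiter-Glo) from the same wells reports cytotoxicity.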

[4] = molecular target: Peroxisome proliferator-activated receptor delta (Homo sapiens) (UniProt Q03181); experiment: qHTS assay to identify small molecule antagonists of the peroxisome proliferator-activated receptor delta (PPARd) signaling pathway (AID 743215; active = well fitted inhibition curve with a large enough effect in the signal ratio in the repeat runs, not every such curve was filed as active; the % refers to the signal ratio; note: series mostly up to about 62 µM)
Procedure, shortened: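 HEK293H GeneBLAzer PPARd UAS-bla reporter cells; cpd + L165041 300 nM final, 17 h 37 C; LiveBLAzer B/G FRET substrate 2 h RT; fluorescence intensity read-out. Antagonist mode.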

[5] = qHTS assay to identify small molecule agonists of the farnesoid-X-receptor (FXR) signaling pathway - cell viability counter screen (AID 743218); note: nearly all actives have a fitted effect of over 45% in size; note: potency is the fitted concentration of half-maximal effect
Procedure, shortened: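 Luminescence from CellTiter-Glo, read after 30 min at RT, reports viability of GeneBLAzer FXR-UAS-bla HEK 293T cells treated 16 h with compounds in the wells used for the beta-lactamase reporter.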

[6] = qHTS assay to identify small molecule antagonists of the farnesoid-X-receptor (FXR) signaling pathway - cell viability counter screen (AID 743221; active = well fitted cell-killing curve with a large enough effect in the repeat runs, not every such curve was filed as active; note: nearly all actives have a fitted effect of over 50% in size; note: potency is the fitted concentration of half-maximal effect)
Procedure, shortened: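 After a 5 h settling period, FXR-bla HEK 293T cells receive compound and chenodeoxycholic acid (50 uM final) and incubate 16 h at 37 C; CellTiter-Glo luminescence, read after 30 min at room temperature, reports cell viability.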

[7] = molecular target: Vitamin D3 receptor (Homo sapiens) (UniProt P11473); experiment: qHTS assay to identify small molecule agonists of the vitamin D receptor (VDR) signaling pathway (AID 743222; calls by dose curve)
Chain of Vitamin D3 receptor (Homo sapiens) (P11473 whole entry, looked up): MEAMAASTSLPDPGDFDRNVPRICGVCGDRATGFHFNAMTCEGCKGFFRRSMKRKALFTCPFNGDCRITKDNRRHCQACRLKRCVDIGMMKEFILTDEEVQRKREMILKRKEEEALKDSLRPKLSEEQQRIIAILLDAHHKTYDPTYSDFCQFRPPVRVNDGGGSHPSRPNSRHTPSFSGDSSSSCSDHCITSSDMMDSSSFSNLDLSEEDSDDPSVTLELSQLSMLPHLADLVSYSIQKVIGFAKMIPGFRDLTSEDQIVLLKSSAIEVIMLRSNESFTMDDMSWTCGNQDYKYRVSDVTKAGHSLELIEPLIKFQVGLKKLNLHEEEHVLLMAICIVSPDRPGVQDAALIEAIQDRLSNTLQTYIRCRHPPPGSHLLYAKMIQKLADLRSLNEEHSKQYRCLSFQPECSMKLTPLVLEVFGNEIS
Procedure, shortened: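 Beta-lactamase reporter readout (LiveBLAzer B/G FRET, 2 h RT) in VDR-bla cells after 16 h compound treatment at 37C, 5% CO2; cells pre-incubated 4 h before pin transfer of DMSO solutions.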

[8] = molecular target: Vitamin D3 receptor (Homo sapiens) (UniProt P11473); experiment: qHTS assay to identify small molecule antagonists of the vitamin D receptor (VDR) signaling pathway (AID 743223; active = well fitted inhibition curve with a large enough effect in the signal ratio in the repeat runs, not every such curve was filed as active; the % refers to the signal ratio; note: potency is the fitted concentration of half-maximal effect)
Procedure, shortened: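 Reporter line VDR-bla; stimulus 1alpha,25-(OH)2 vitamin D3, 3 nM final; compound co-addition, 16 h 37C/5% CO2; LiveBLAzer B/G substrate 2 h RT; fluorescence intensity.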

[9] = qHTS assay to identify small molecule agonists of the vitamin D receptor (VDR) signaling pathway - cell viability counter screen (AID 743224); note: nearly all actives have a fitted effect of over 50% in size; note: potency is the fitted concentration of half-maximal effect
Procedure, shortened: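 Cytotoxicity counter screen: VDR-bla cells, 16 h compound exposure at 37C, 5% CO2; CellTiter-Glo luminescence, 30 min RT, same wells as bla read.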

[10] = qHTS assay to identify small molecule antagonists of the vitamin D receptor (VDR) signaling pathway - cell viability counter screen (AID 743225); note: nearly all actives have a fitted effect of over 50% in size; note: potency is the fitted concentration of half-maximal effect
Procedure, shortened: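 Parallel cytotoxicity test: VDR-UAS-bla HEK 293T, 3 nM (final) 1-alpha,25-dihydroxyvitamin D3 with test compound, 16 h, 37C. Endpoint is CellTiter-Glo luminescence in the same wells.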

[11] = qHTS assay to identify small molecule agonists of the NFkB signaling pathway - cell viability counter screen (AID 1159515; calls by dose curve; note: series mostly up to about 61 µM; nearly all actives have a fitted effect of over 55% in size)
Procedure, shortened: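 ME-180 NFkB-bla cells, 2,000/well; overnight attach; compound 5 hr, 37 C/5% CO2; LiveBLAzer substrate 1.5 hr RT; then CellTiter-Glo in same wells, 30 min RT, luminescence read.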

[12] = qHTS assay to identify small molecule agonists of the endoplasmic reticulum stress response signaling pathway (AID 1159516; active = well fitted activation curve with a large enough effect in the signal ratio in the repeat runs, not every such curve was filed as active; the % refers to the signal ratio)
Procedure, shortened: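 HeLa ESRE-bla reporter line; cpd 5 h, 37 C/5% CO2; LiveBLAzer B/G FRET substrate 2 h RT; ex 405, em 460/530 nm.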

[13] = qHTS assay to identify small molecule agonists of the endoplasmic reticulum stress response signaling pathway - cell viability counter screen (AID 1159517; calls by dose curve)
Procedure, shortened: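 Steps: seed 1,500 ESRE-bla HeLa cells per well; incubate overnight at 37 C, 5% CO2; add compounds in DMSO for 5 hr; run FRET substrate 2 hr RT; add CellTiter-Glo, wait 30 min, read luminescence.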

[14] = qHTS assay to identify small molecule antagonists of the retinoid-related orphan receptor gamma (ROR-gamma) signaling pathway - cell viability counter screen (AID 1159520); note: nearly all actives have a fitted effect of over 50% in size
Procedure, shortened: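 Tet-on ROR gamma CHO cells were given compounds for 2 hr, then doxycycline hyclate at 1 uM final, and incubated 16 hr at 37 C. Viability was measured as ATP content by CellTiter-Glo luminescence.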

[15] = molecular target: Nuclear receptor ROR-gamma (Homo sapiens) (UniProt P51449); experiment: qHTS assay to identify small molecule antagonists of the retinoid-related orphan receptor gamma (ROR-gamma) signaling pathway (AID 1159521; note: nearly all actives have a fitted effect of over 50% in size; note: potency is the fitted concentration of half-maximal effect)
Procedure, shortened: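 Decreased RORE-driven luciferase luminescence indicates antagonism. Tet-on RORγ CHO cells received compound, then 1 uM final doxycycline 2 h later; signal read after 16 h incubation.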

[16] = qHTS assay to identify small molecule agonists of the AP-1 signaling pathway (AID 1159526; calls by dose curve)
[17] = molecular target: Retinoic acid receptor RXR-alpha (Homo sapiens) (UniProt P19793); experiment: qHTS assay to identify small molecule agonists of the RXR signaling pathway (AID 1159527; calls by dose curve; note: nearly all actives have a fitted effect of over 35% in size; note: potency is the fitted concentration of half-maximal effect)
Chain of Retinoic acid receptor RXR-alpha (Homo sapiens) (P19793 whole entry, looked up): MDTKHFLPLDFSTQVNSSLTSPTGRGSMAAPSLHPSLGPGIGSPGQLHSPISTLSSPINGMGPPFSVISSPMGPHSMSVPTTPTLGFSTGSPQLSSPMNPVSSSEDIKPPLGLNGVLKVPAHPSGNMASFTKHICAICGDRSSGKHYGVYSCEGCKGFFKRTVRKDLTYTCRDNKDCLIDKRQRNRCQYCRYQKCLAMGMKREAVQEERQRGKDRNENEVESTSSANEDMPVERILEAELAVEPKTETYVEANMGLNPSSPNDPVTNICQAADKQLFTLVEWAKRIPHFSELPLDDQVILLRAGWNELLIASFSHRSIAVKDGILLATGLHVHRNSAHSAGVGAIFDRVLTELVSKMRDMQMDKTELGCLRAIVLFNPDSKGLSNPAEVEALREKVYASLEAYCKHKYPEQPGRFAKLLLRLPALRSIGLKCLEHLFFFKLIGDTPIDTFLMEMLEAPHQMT
Procedure, shortened: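 16 hr incubation of compound-treated RXR-alpha-UAS-bla HEK 293T cells (2% charcoal-stripped FBS, 37 C) preceded a 2 hr room-temperature LiveBLAzer FRET substrate step and blue/green fluorescence measurement.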

[18] = qHTS assay to identify small molecule agonists of the RXR signaling pathway - cell viability counter screen (AID 1159529)
Procedure, shortened: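 In this parallel viability measure, GeneBLAzer RXR-alpha HEK 293T cells (2% charcoal-stripped FBS) were given a 5 hr preincubation, treated with compounds 16 hr at 37 C, and read by CellTiter-Glo luminescence.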

[19] = molecular target: Bile acid receptor (Homo sapiens) (UniProt Q96RI1); experiment: qHTS assay to identify small molecule antagonists of the farnesoid-X-receptor (FXR) signaling pathway (AID 743217; active = well fitted inhibition curve with a large enough effect in the signal ratio in the repeat runs, not every such curve was filed as active; the % refers to the signal ratio)
Chain of Bile acid receptor (Homo sapiens) (Q96RI1 whole entry, looked up): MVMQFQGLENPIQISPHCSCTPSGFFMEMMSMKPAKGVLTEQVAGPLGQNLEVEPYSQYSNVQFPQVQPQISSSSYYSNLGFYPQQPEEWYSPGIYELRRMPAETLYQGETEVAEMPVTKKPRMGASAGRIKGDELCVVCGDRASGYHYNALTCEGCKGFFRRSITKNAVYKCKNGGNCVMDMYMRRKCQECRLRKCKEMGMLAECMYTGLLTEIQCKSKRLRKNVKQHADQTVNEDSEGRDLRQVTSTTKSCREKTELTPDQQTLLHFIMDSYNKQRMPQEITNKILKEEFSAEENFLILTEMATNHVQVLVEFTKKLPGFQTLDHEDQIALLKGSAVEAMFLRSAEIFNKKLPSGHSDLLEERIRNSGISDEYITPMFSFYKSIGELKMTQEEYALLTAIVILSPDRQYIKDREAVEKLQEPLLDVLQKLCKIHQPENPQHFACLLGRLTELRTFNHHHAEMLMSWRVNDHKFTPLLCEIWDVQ
Procedure, shortened: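 Read-out: beta-lactamase FRET fluorescence (LiveBLAzer B/G substrate, 2 h, room temperature) in GeneBLAzer FXR-UAS-bla HEK 293T cells. Compounds were co-dosed with 50 uM chenodeoxycholic acid (final) and incubated 16 h at 37 °C.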

SMILES	Potency [1]	Potency [2]	Potency [3]	Potency [4]	Potency [5]	Potency [6]	outcome [7]	Potency [8]	Potency [9]	Potency [10]	Potency [11]	Potency [12]	Potency [13]	Potency [14]	Potency [15]	outcome [16]	Potency [17]	Potency [18]	Potency [19]
Cc1cccc(C)c1[N+](=O)[O-]	inactive	inactive	inactive	inactive	inactive	inactive	inactive	inactive	inactive	inactive	inactive	inactive	inactive	inactive	inactive	inactive	inactive	inactive	
Cc1cc(C)cc(O)c1	inactive	inactive	inactive	inactive	inactive	inactive	inactive	inactive	inactive	inactive	inactive	inactive	inactive	inactive	inactive	inactive	inactive	inactive	
Cc1ccccc1Cl	inactive	inactive	inactive	inactive	inactive	inactive	inactive	inactive	inactive	inactive	inactive	inactive	inactive	inactive	inactive	inactive	inactive	inactive	inactive
Cc1cc(C)c(O)c(C)c1	inactive	inactive	inactive	inactive	inactive	inactive			inactive	inactive	inactive	inactive	inactive	inactive	inactive	inactive	inactive	inactive	inactive
CO[Si](CCCNCCN)(OC)OC	inactive	inactive	inactive	inactive	inactive	inactive	inactive	inactive	inactive	inactive	inactive	inactive	inactive	inactive	inactive	inactive	inactive	inactive	
COCN(COC)c1nc(N(COC)COC)nc(N(COC)COC)n1	inactive	inactive	inactive	inactive	inactive	inactive	inactive	inactive	inactive	inactive	inactive	inactive	inactive	inactive	inactive	inactive	inactive	inactive	inactive
Cc1ccc([N+](=O)[O-])cc1N	inactive	inactive	inactive	inactive	inactive	inactive	inactive	inactive	inactive	inactive	inactive	inactive	inactive	inactive	inactive	inactive	21.8 µM (active) and inactive	inactive	inactive
CC1(C)C(=O)N(Cl)C(=O)N1Cl	inactive		inactive		inactive	inactive	inactive	inactive	inactive	inactive	inactive	inactive	inactive	inactive	inactive	inactive	inactive	inactive	
CCCCCCCCO	inactive	inactive	inactive	inactive	inactive	inactive	inactive	inactive	inactive	inactive	inactive	inactive	inactive	inactive	inactive	inactive	inactive	inactive	
Cc1ccc(C(C)C)cc1	inactive	inactive	inactive	inactive	inactive	inactive	inactive	inactive	inactive	inactive	inactive	inactive	inactive	inactive	inactive	inactive	inactive	inactive	inactive
CC(C)=CCC/C(C)=C/C=O	inactive	inactive	inactive	inactive	inactive	inactive	inactive	inactive	inactive	inactive	inactive	inactive	inactive	inactive	inactive	inactive	inactive	inactive	
c1cnc2c(c1)ccc1cccnc12	698 nM (active) and 1.95 µM (active) and 692 nM (active)		0.389 µM (active)		inactive and 1.55 µM (active)	24.8 µM (active) and 776 nM (active) and 174 nM (active)	inactive	3.89 µM (active)	1.97 µM (active) and 2.75 µM (active) and 436 nM (active)	5.49 µM (active) and 7.76 µM (active)	inactive	inactive	inactive	inactive	1.95 µM (active) and 5.45 µM (active) and 6.11 µM (active)			inactive	
